Measurements from PubChem BioAssay (EPA / NIEHS).
Activity calls are given as the source filed them. Rule for the calls: active = hit-call score of the fitted dose curve at least 0.9, where 1 is the maximum; inactive = score below 0.9.

Experiments:
Conditions in all cases: mRNA level, 48 h; actives raise or lower the signal
[1] = read-out: Apolipoprotein A-V (APOA5) gene, APOA5 (gene 116519); assay: LTEA_HepaRG_APOA5: Life Technologies and Expression Analysis (LTEA) Assay for Apolipoprotein A-V (APOA5) gene using HepaRG (AID 2283474)
Method in brief: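 Human liver HepaRG cells are treated 48 h with test chemicals (100 uM top, half-log dilutions, 0.5% DMSO). APOA5 mRNA induction or loss is measured by qRT-PCR relative to vehicle.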

[2] = read-out: Apoptosis regulator Bcl-2 (Homo sapiens) (UniProt P10415); assay: LTEA_HepaRG_BCL2: Life Technologies and Expression Analysis (LTEA) Assay for Bcl-2 gene using HepaRG (AID 2283475);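 note: BCL2 transcript by TaqMan qRT-PCR normalised to ACTB GAPDH and POLR2A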
Method in brief: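 qRT-PCR read-out (Fluidigm TaqMan) of BCL2 transcript, normalised to three housekeeping genes, after 48 h chemical exposure of HepaRG cells; 8-point half-log series, top 100 uM, 0.5% DMSO vehicle. Gain or loss of signal fitted relative to DMSO baseline.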

[3] = read-out: Bcl-2 (BID) gene, BID (gene 637); assay: LTEA_HepaRG_BID: Life Technologies and Expression Analysis (LTEA) Assay for Bcl-2 (BID) gene using HepaRG (AID 2283476)
Method in brief: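 HepaRG, 48 h exposure, 8-pt half-log series, top 100 uM, 0.5% DMSO vehicle, duplicates. Readout: BID mRNA by TaqMan qRT-PCR; housekeeping-normalized; bidirectional curve fit vs DMSO baseline.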

Caspase-3 (Homo sapiens) = Caspase-3 (Homo sapiens) (UniProt P42574); assay: LTEA_HepaRG_CASP3: Life Technologies and Expression Analysis (LTEA) Assay for cysteine-aspartic acid protease (CASP3) using HepaRG (AID 2283477)
Caspase-3 (Homo sapiens), sequence (P42574 whole entry, looked up): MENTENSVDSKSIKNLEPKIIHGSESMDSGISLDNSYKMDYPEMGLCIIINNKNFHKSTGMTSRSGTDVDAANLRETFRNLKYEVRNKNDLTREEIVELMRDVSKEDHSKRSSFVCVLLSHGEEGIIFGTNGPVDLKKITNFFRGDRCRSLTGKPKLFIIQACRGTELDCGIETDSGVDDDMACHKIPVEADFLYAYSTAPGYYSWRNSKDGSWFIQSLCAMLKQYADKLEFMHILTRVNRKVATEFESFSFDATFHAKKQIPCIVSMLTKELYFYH
Method in brief: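 In HepaRG liver cells dosed for 48 h at up to 100 uM (eight-point, duplicate), CASP3 expression changes are scored by qRT-PCR. Activity is fitted in both directions with 0.5% DMSO as baseline.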

[4] = read-out: Cytochrome P450 (CYP24A1), CYP24A1 (gene 1591); assay: LTEA_HepaRG_CYP24A1: Life Technologies and Expression Analysis (LTEA) Assay for Cytochrome P450 (CYP24A1) using HepaRG (AID 2283478)
Method in brief: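 Human liver HepaRG cultures receive each chemical for 48 h across an eight-point half-log series topping at 100 uM in 0.5% DMSO. Induction or suppression of CYP24A1 mRNA is scored relative to vehicle after housekeeping-gene normalization.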

[5] = read-out: Cytochrome P450 (CYP1A2), CYP1A2 (gene 1544); assay: LTEA_HepaRG_CYP1A2: Life Technologies and Expression Analysis (LTEA) Assay for Cytochrome P450 (CYP1A2) using HepaRG (AID 2283479);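 for AC50: TaqMan qRT-PCR transcript level normalized to ACTB GAPDH and POLR2A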
Method in brief: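 Assesses CYP1A2 mRNA in human HepaRG liver cells after 48 h chemical exposure at up to 100 uM. Values come from qRT-PCR with bidirectional curve fitting relative to DMSO.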

[6] = read-out: Cytochrome P450 (CYP2B6), CYP2B6 (gene 1555); assay: LTEA_HepaRG_CYP2B6: Life Technologies and Expression Analysis (LTEA) Assay for Cytochrome P450 (CYP2B6) using HepaRG (AID 2283481)
Method in brief: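 Using 48 h treatment of HepaRG cells in serum-free induction medium, concentrations spanned half-log steps from 100 uM in 0.5% DMSO vehicle. CYP2B6 mRNA induction or loss is scored by qRT-PCR against DMSO.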

[7] = read-out: Cytochrome P450 2C19 (Homo sapiens) (UniProt P33261); assay: LTEA_HepaRG_CYP2C19: Life Technologies and Expression Analysis (LTEA) Assay for CYP2C19 using HepaRG (AID 2283482)
Method in brief: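 Human HepaRG liver cells received test chemicals for 48 h (highest 100 uM, half-log dilutions in 0.5% DMSO). CYP2C19 mRNA induction or loss is read by multiplexed qRT-PCR and fitted in both directions versus vehicle.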

CYP2C8 (gene 1558) = assay: LTEA_HepaRG_CYP2C8: Life Technologies and Expression Analysis (LTEA) Assay for CYP2C8 using HepaRG (AID 2283483)
Method in brief: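 HepaRG (human liver line), 48 h chemical exposure, 8-pt half-log series from 100 uM, 0.5% DMSO vehicle. Readout: CYP2C8 transcript by qRT-PCR, housekeeping-normalized. Bidirectional fit vs DMSO baseline.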

[8] = read-out: cysteine-aspartic acid protease (CASP8), CASP8 (gene 841); assay: LTEA_HepaRG_CASP8: Life Technologies and Expression Analysis (LTEA) Assay for cysteine-aspartic acid protease (CASP8) using HepaRG (AID 2283480)
Method in brief: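 qRT-PCR readout of CASP8 mRNA, normalized to three housekeeping genes, after 48 h chemical exposure of HepaRG cells; 8-point half-log series, top 100 uM, 0.5% DMSO vehicle. Bidirectional curve fitting against DMSO baseline.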

Measured: AC50

Cytochrome P450 2C19 (Homo sapiens), sequence (P33261 whole entry, looked up): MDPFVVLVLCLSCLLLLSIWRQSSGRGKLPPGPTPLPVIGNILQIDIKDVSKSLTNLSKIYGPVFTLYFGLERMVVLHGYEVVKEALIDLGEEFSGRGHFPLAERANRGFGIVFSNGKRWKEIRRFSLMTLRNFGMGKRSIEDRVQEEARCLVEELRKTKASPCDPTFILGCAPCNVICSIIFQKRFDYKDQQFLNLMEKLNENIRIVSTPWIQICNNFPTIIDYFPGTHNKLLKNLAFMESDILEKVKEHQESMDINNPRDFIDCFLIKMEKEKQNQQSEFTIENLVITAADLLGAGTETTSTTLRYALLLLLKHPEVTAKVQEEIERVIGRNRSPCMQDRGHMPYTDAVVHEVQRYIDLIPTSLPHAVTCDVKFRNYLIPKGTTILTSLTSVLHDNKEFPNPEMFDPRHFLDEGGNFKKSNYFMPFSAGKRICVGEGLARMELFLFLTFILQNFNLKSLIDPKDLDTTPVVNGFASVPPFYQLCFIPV
Apoptosis regulator Bcl-2 (Homo sapiens), sequence (P10415 whole entry, looked up): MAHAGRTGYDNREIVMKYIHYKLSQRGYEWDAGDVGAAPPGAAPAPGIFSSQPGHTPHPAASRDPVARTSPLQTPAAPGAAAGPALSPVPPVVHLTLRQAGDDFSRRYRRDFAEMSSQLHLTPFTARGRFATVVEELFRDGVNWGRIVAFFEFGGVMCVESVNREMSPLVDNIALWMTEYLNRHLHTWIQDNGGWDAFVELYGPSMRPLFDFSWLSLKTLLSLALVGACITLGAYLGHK

CCOP(=O)(SC(C)CC)N1CCSC1=O (configuration not stated)
inactive: [1] | [2] | [3] | Caspase-3 (Homo sapiens) | [4] | [5] | [7] | CYP2C8 (gene 1558)
active: [6] 2.56 µM

CN(C)NC(=O)CCC(=O)O
inactive: [1] | [2] | [3] | Caspase-3 (Homo sapiens) | [4] | [5] | [6] | [7]

CN1COCN(Cc2cnc(Cl)s2)C1=N[N+](=O)[O-]
inactive: [1] | [3] | Caspase-3 (Homo sapiens) | [4] | [5] | [7] | CYP2C8 (gene 1558)
active: [6] 50 µM

C[Si](Cn1cncn1)(c1ccc(F)cc1)c1ccc(F)cc1
active: [1] 15.8 µM | [3] 50 µM | [5] 85.6 µM | [6] 68.8 µM | [7] 80.1 µM
inactive: Caspase-3 (Homo sapiens) | [4]

COc1cc(OC)nc(Sc2cccc(Cl)c2C(=O)O)n1
inactive: [1] | [3] | Caspase-3 (Homo sapiens) | [4] | [5] | [8] | [6] | [7] | CYP2C8 (gene 1558)

C#CC(C)(C)NC(=O)c1cc(Cl)cc(Cl)c1
active: [5] 50 µM | [6] 8.65 µM | [7] 20.2 µM
inactive: [1] | [3] | Caspase-3 (Homo sapiens) | [4] | CYP2C8 (gene 1558)

CCC(=NOC/C=C/Cl)C1=C(O)CC(C2CCOCC2)CC1=O (configuration not stated)
inactive: [1] | [3] | Caspase-3 (Homo sapiens) | [4] | [5] | [6] | [7]

CCCOCC(=Nc1ccc(Cl)cc1C(F)(F)F)n1ccnc1
inactive: [1] | [3] | Caspase-3 (Homo sapiens) | [4] | [5] | [8]
active: [6] 30.4 µM | [7] 32.5 µM

CCCOc1nn(C(=O)NS(=O)(=O)c2ccccc2C(=O)OC)c(=O)n1C
inactive: [1] | [3] | Caspase-3 (Homo sapiens) | [4] | [5] | [6] | [7] | CYP2C8 (gene 1558)

CCC(CC)Nc1c([N+](=O)[O-])cc(C)c(C)c1[N+](=O)[O-]
active: [6] 13.1 µM | [7] 6.35 µM
inactive: [3] | Caspase-3 (Homo sapiens) | [4] | [5] | CYP2C8 (gene 1558)

CNC(=O)ON=C(SC)C(=O)N(C)C
active: CYP2C8 (gene 1558) 0.0994 µM
inactive: [1] | [3] | Caspase-3 (Homo sapiens) | [4] | [5] | [6] | [7]

Nc1c(Cl)cc([N+](=O)[O-])cc1Cl
inactive: [4]
active: [1] 68.5 µM | [3] 83.3 µM | Caspase-3 (Homo sapiens) 17.3 µM | [5] 13 µM | [6] 11.8 µM | [7] 85 µM | CYP2C8 (gene 1558) 78.4 µM

CCc1cccc(CC)c1N(COC)C(=O)CCl
inactive: [1] | [3] | Caspase-3 (Homo sapiens) | [4] | [5] | [7]
active: [6] 50 µM

C[N+]1(C)CCCCC1
inactive: [1] | [3] | Caspase-3 (Homo sapiens) | [4] | [5] | [6] | [7] | CYP2C8 (gene 1558)

CCOP(=O)(NC(C)C)Oc1ccc(SC)c(C)c1 (configuration not stated)
active: [6] 22.5 µM | [7] 50 µM
inactive: [1] | [3] | Caspase-3 (Homo sapiens) | [4] | [5] | CYP2C8 (gene 1558)

CC(Oc1cccc(Cl)c1)C(=O)O (configuration not stated)
inactive: [1] | [3] | Caspase-3 (Homo sapiens) | [4] | [5]
active: [6] 2.24 µM | [7] 7.31 µM

O=[N+]([O-])c1cc(C(F)(F)F)c(Cl)c([N+](=O)[O-])c1Nc1ncc(C(F)(F)F)cc1Cl
inactive: [1] | [3] | Caspase-3 (Homo sapiens) | [4] | [8]
active: [5] 8.27 µM | [6] 13 µM | [7] 26 µM | CYP2C8 (gene 1558) 26.8 µM

O=c1ccc(=O)[nH][nH]1
active: [6] 4.2 µM
inactive: [1] | [3] | Caspase-3 (Homo sapiens) | [4] | [5] | [7] | CYP2C8 (gene 1558)

CCCCSP(=O)(SCCCC)SCCCC
inactive: [1] | [3] | Caspase-3 (Homo sapiens) | [4] | [8]
active: [5] 13 µM | [6] 12.5 µM | [7] 12.8 µM

CCCSP(=O)(OCC)SCCC
active: [1] 12.9 µM | [6] 2.48 µM
inactive: [3] | Caspase-3 (Homo sapiens) | [4] | [5] | [7]

Nc1nc(N)nc(NC2CC2)n1
inactive: [1] | [3] | Caspase-3 (Homo sapiens) | [4] | [5] | [8] | [6] | [7] | CYP2C8 (gene 1558)

CN(C)C(=O)Nc1cccc(C(F)(F)F)c1
active: [3] 79.3 µM | [5] 42 µM | [6] 2.55 µM | [7] 16 µM
inactive: [1] | Caspase-3 (Homo sapiens) | [4]

COc1cccc(C(=O)NN(C(=O)c2cc(C)cc(C)c2)C(C)(C)C)c1C
inactive: [1] | [3] | Caspase-3 (Homo sapiens) | [4] | [8]
active: [5] 18.7 µM | [6] 1.16 µM | [7] 1.49 µM

N#CSCSC#N
active: [6] 92.3 µM | [7] 90.8 µM
inactive: [1] | [3] | Caspase-3 (Homo sapiens) | [4] | [5]

CNC(=O)ON=C(C)SC
inactive: [1] | [3] | Caspase-3 (Homo sapiens) | [4] | [5] | [8] | [6] | [7]

COP(=O)(OC)OC(Br)C(Cl)(Cl)Br (configuration not stated)
inactive: [1] | [3] | Caspase-3 (Homo sapiens) | [4] | [7]
active: [5] 26.3 µM | [6] 2.45 µM

COP(=O)(NC(C)=O)SC (configuration not stated)
inactive: [1] | [3] | Caspase-3 (Homo sapiens) | [4] | [8] | [6] | [7]

CC1=NNC(=O)N(/N=C/c2cccnc2)C1
active: [5] 6.84 µM
inactive: [1] | [3] | Caspase-3 (Homo sapiens) | [4] | [6] | [7] | CYP2C8 (gene 1558)

FC(F)C(F)(F)OCC(Cn1cncn1)c1ccc(Cl)cc1Cl (configuration not stated)
active: [1] 35.6 µM | Caspase-3 (Homo sapiens) 82 µM | [5] 28.6 µM | [6] 31.7 µM | [7] 34.8 µM | CYP2C8 (gene 1558) 24.6 µM
inactive: [3] | [4]

Cc1nn(-c2cc(NS(C)(=O)=O)c(Cl)cc2Cl)c(=O)n1C(F)F
inactive: [1] | [3] | Caspase-3 (Homo sapiens) | [4] | [5] | [8] | CYP2C8 (gene 1558)
active: [6] 11.8 µM | [7] 6.21 µM

COP(=O)(OC)C(O)C(Cl)(Cl)Cl (configuration not stated)
inactive: [1] | Caspase-3 (Homo sapiens) | [8]
active: [3] 0.155 µM

CSc1nc(NC(C)C)nc(NC(C)C)n1
active: [1] 50 µM | [6] 1.31 µM | [7] 1.96 µM
inactive: [3] | Caspase-3 (Homo sapiens) | [4] | [5]

CCOP(=S)(OCC)Oc1ccc([N+](=O)[O-])cc1
inactive: [1] | [3] | Caspase-3 (Homo sapiens) | [4] | [8] | CYP2C8 (gene 1558)
active: [5] 15.1 µM | [6] 0.636 µM | [7] 9.2 µM

CC(COc1ccc(Oc2ccccc2)cc1)Oc1ccccn1 (configuration not stated)
inactive: [1] | [3] | Caspase-3 (Homo sapiens) | [4] | [7]
active: [5] 13.1 µM | [6] 3.68 µM

CC(C)=CC1C(C(=O)OCN2C(=O)C3=C(CCCC3)C2=O)C1(C)C (configuration not stated)
inactive: [1] | [3] | Caspase-3 (Homo sapiens) | [4]
active: [5] 31.5 µM | [6] 50 µM

C#CCC1=C(C)C(OC(=O)C2C(C=C(C)C)C2(C)C)CC1=O (configuration not stated)
inactive: [1] | [3] | Caspase-3 (Homo sapiens) | [4] | [5] | [7]
active: [6] 12.1 µM

CCOP(=S)(OCC)Oc1cc(C)nc(C(C)C)n1
active: [5] 29.3 µM | [6] 2.5 µM | [7] 16.1 µM
inactive: [1] | [3] | Caspase-3 (Homo sapiens) | [4] | [8] | CYP2C8 (gene 1558)

CC(C)[C@H](C(=O)O[C@H](C#N)c1cccc(Oc2ccccc2)c1)c1ccc(Cl)cc1
active: [5] 37.3 µM | [6] 20.8 µM | [7] 34.2 µM
inactive: [1] | [3] | Caspase-3 (Homo sapiens) | [4] | [8]
